In PubChem BioAssay AID1159580 (chemical genetic matrix, 2015):
Hit rate of the full screen: of about 5,500 compounds, about 2,000 (36%) were called active. About 18% were inconclusive and are not listed. Rule as the data show it: active = normalized growth mostly below about 0.91 (no sharp cut-off); inconclusive = no clear call, values can overlap the other calls; inactive = mostly above about 0.92. The list shows a part of the results.

Assay: chemical genetic growth profiling, strain panel (AID 1159580);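 also: tested at 20 µM; growth read once vehicle control cultures reached saturation at 30 °C; 1 = growth at the plate median or of vehicle wells; lower values mean less growth of the strain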
Conditions: growth OD
[1] = S. cerevisiae deletion strains, locus YMR263W, strain SAP30, active compounds read low
[2] = S. cerevisiae deletion strains, locus YNL153C, strain GIM3, active compounds read low
[3] = S. cerevisiae deletion strains, locus YNL322C, strain KRE1, active compounds read low
[4] = S. cerevisiae deletion strains, locus YPL241C, strain CIN2, active compounds read low

Measured: normalized growth

[N-]=[N+]=Nc1ccc(C(=O)CSC[C@H](NC(=O)CC[C@H](N)C(=O)O)C(=O)NCC(=O)O)cc1
inactive: S. cerevisiae deletion strains, locus YAL040C, strain CLN3, active compounds read low 1.02 | S. cerevisiae deletion strains, locus YDR363W, strain ESC2, active compounds read low 0.999 | S. cerevisiae deletion strains, locus YER002W, strain NOP16, active compounds read low 0.989 | S. cerevisiae deletion strains, locus YGR229C, strain SMI1, active compounds read low 1 | [1] 0.997 | [2] 0.99 | S. cerevisiae deletion strains, locus YNL175C, strain NOP13, active compounds read low 1.01 | S. cerevisiae deletion strains, locus YNL197C, strain WHI3, active compounds read low 1.01 | S. cerevisiae deletion strains, locus YNL224C, strain SQS1, active compounds read low 1.01 | [3] 1.01 | S. cerevisiae deletion strains, locus YOR083W, strain WHI5 (second series), active compounds read low 1.01 | [4] 0.996

CSc1ccc(C(=O)O)s1
inactive: S. cerevisiae deletion strains, locus YAL013W, strain DEP1, active compounds read low 0.969 | S. cerevisiae deletion strains, locus YBR229C, strain ROT2, active compounds read low 0.931 | S. cerevisiae deletion strains, locus YCL061C, strain MRC1, active compounds read low 0.938 | S. cerevisiae deletion strains, locus YDL101C, strain DUN1, active compounds read low 0.939 | S. cerevisiae deletion strains, locus YDR150W, strain NUM1, active compounds read low 0.945 | S. cerevisiae deletion strains, locus YEL061C, strain CIN8, active compounds read low 1.03 | S. cerevisiae deletion strains, locus YHR030C, strain SLT2, active compounds read low 1.16 | S. cerevisiae deletion strains, locus YJR043C, strain POL32, active compounds read low 0.961 | S. cerevisiae deletion strains, locus YKL190W, strain CNB1, active compounds read low 1.01 | S. cerevisiae deletion strains, locus YLR039C, strain RIC1, active compounds read low 1.04 | S. cerevisiae deletion strains, locus YLR058C, strain SHM2 (second series), active compounds read low 0.945 | S. cerevisiae deletion strains, locus YLR085C, strain ARP6, active compounds read low 1.1 | S. cerevisiae deletion strains, locus YLR262C, strain YPT6, active compounds read low 1.01 | S. cerevisiae deletion strains, locus YML094W, strain GIM5, active compounds read low 1.04 | S. cerevisiae deletion strains, locus YMR219W, strain ESC1, active compounds read low 0.957 | [1] 0.955 | S. cerevisiae deletion strains, locus YMR307W, strain GAS1, active compounds read low 1.05 | S. cerevisiae deletion strains, locus YNL128W, strain TEP1, active compounds read low 1.01 | [2] 0.932 | S. cerevisiae deletion strains, locus YNL298W, strain CLA4 (second series), active compounds read low 1.07 | [3] 0.944 | S. cerevisiae deletion strains, locus YNR030W, strain Alg12, active compounds read low 1.03 | S. cerevisiae deletion strains, locus YPL055C, strain LGE1, active compounds read low 0.883 | [4] 0.906 | S. cerevisiae deletion strains, locus YPR135W, strain CTF4, active compounds read low 1.11 | S. cerevisiae strains, strain wild type, active compounds read low 1.01
active: S. cerevisiae deletion strains, locus YGR078C, strain PAC10, active compounds read low 0.926 | S. cerevisiae deletion strains, locus YHR087W, strain rtc3, active compounds read low 0.862 | S. cerevisiae deletion strains, locus YJR075W, strain HOC1, active compounds read low 0.874
